The whole screen tested about 310,000 compounds, of which about 11,000 (3.5%) were called active. Not shown: some 4% with an inconclusive outcome. This excerpt belongs to a sample that is enriched for actives. Unmarked numbers belong to inactive results. Calls follow the shape of the dose curve; as a rule, active = well fitted inhibition curve with a large enough effect; inconclusive = small, poorly fitted or top-dose-only effect, or another doubt; inactive = no such curve, though single readings can be large or run the other way.
Potency is read from the fitted curve at half-maximal effect.

The test addresses 4'-phosphopantetheinyl transferase ffp (Bacillus subtilis) (UniProt Q9F4F7). Nature of the test: qHTS Assay for Inhibitors of Bacillus subtilis Sfp phosphopantetheinyl transferase (PPTase).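 Also: the enzyme is Sfp with the accession as filed and its product quenches rhodamine fluorescence.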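 As to largest response in the series, negative = inhibition: 0% = enzyme reaction without inhibitor and -100% = no enzyme wells.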 The note with it: Biochemical Sfp PPTase activity. An excerpt: Assay Submitter: Michael Burkart, University of California, San Diego
Screening Center PI: Austin, C.P.
Screening Center: NIH Chemical Genomics Center [NCGC]
The covalent attachment of a phosphopantetheinyl (4'-PP) arm to a variety of synthases and other proteins is a key posttranslational protein modification. The 4'-PP is installed on the proteins post-translationally from coenzyme A (CoA) on a conserved serine residue by action of phosphopantetheinyl transferase (PPTase) enzymes. Phosphopantetheinylation is essential for synthase activity, and removal of the PPTase gene precludes natural product synthesis in microorganisms, or in the case of fatty acid biosynthesis, renders the organism unviable. PPTase enzymes belong to a distinct structural superfamily. Within bacteria, these enzymes are grouped into two classes based upon primary structure, the AcpS-Type and Sfp-Type PPTases.
Sfp-type PPTases, corresponding to an activator of surfactin production in Bacillus subtilis, are responsible for modifying type I polyketide and nonribosomal peptide synthases of prokaryotes. Sfp-type PPTases are responsible for the activation of a variety of pathogen-associated virulence factors. Among these compounds are toxins such as mycolactone from Mycobacterium ulcerans, siderophores such as vibriobactin from Vibrio cholerae or mycobactin from Mycobacterium tuberculosis, as well as the mycolic acids which form the waxy cell wall of Mycobacteria. The biosyntheses of these natural products are considered attractive targets for drug design.
In search of small molecule Sfp-PPTase inhibitors, a fluorescence quenching assay was developed for detection of Bacillus subtilis Sfp-PPTase enzymatic activity in a miniaturized high-throughput format. The consensus ybbr acceptor peptide […] was N-terminally labeled with Black Hole Quencher-2 (BHQ-2) and used in combination with rhodamine-labeled coenzyme A as a co-substrate.
Inhibition of Sfp-PPTase was detected by recording the fluorescence intensity change over a 30-minute reaction period at a 525 nm excitation and 598 nm emission. Reagents were supplied by Michael Burkart and Timothy Foley, University of California at San Diego.
This BioAssay deposition is for validation of the developed Sfp-PPtase assay.
Assay Buffer: 50 mM Hepes-Na pH 7.6, 10 mM MgCl2, 0.01% Nonidet P-40, and 0.01% BSA.
3 uL of Sfp-PPTase enzyme (final concentration 15 nM) and 1 uL of substrate mixture (final concentration for rhodamine-CoA and BHQ-2-YbbR 5 uM and 12.5 uM, respectively) dispensed in columns 1, 2, 5 - 48. Columns 1 and 2 used to generate neutral control (uninhibited reaction)
Three uL of reagents, consisting of buffer (in columns 3 and 4 as negative control) and Sfp-PPTase (in columns 1, 2, 5 - 48) were dispensed into 1,536-well Greiner black solid bottom plate. Compounds (23 nL) were transferred via Kalypsys pintool equipped with 1,536-pin array. The plate was incubated for 15 min at room temperature, followed by the addition of 1 uL substrate to start the reaction. The plate was then centrifuged at 1000 rpm for 15 seconds, and the fluorescence intensity recorded on a ViewLux High-throughput CCD imager (Perkin-Elmer) using standard BODIPY optics (525 nm excitation and 598 nm emission). The plate was then incubated for 30 minutes, and a second read on the ViewLux was performed. The fluorescence intensity difference over the 30-minute period was used to calculate the respective reaction rate for each well.
Take `COc1cccc(NC(=O)c2nn(C34CC5CC(CC(C5)C3)C4)cc2[N+](=O)[O-])c1`: the largest response in the series, negative = inhibition is 11.6%.
As for `O=C(CN1CCN(S(=O)(=O)c2cc(Cl)ccc2Cl)CC1)c1ccc(O)c(O)c1`, the Potency was 50.1 µM (active).
On to `N#Cc1c(N2CCCCC2)nc(N)c2c(N)nc(SCC(=O)O)cc12`, for which the Potency is 8.91 µM (active).
`CCOc1ccc2nc(N(CCN(C)C)C(=O)c3ccc4ccccc4c3)sc2c1`: the Potency was 79.4 µM (active).
As for `CCCCCCn1c(SCC(=O)c2ccccc2)nc2c1c(=O)[nH]c(=O)n2C`, the largest response in the series, negative = inhibition was -15.2%.
Still for that read-out and setting: to `Cc1ccc(OCCCC(=O)Nc2ccc(S(=O)(=O)Nc3cc(C)nc(C)n3)cc2)cc1` belongs 5.46%.
Regarding `COC(=O)[C@]1(S(=O)(=O)c2ccccc2)C[C@@H]2ON=C(c3ccc(OC)cc3)[C@@H]2C1`, the largest response in the series, negative = inhibition is -3.07%.
Same read-out and setting: to `COC(=O)Nc1ccc(S(=O)(=O)Nc2cc(OC)nc(OC)n2)cc1` belongs -10.4%; to `COc1ccc(NC(=O)CSc2nncc(=O)n2N)cc1OC`, 9.26%.
Consider `CNc1nc(-c2ccccc2)cc(-c2ccccc2)n1`, for which the largest response in the series, negative = inhibition is -1.57%.
Regarding `O=C(O)c1ccc(/C=C2\SC(=S)N(NC(=O)c3ccc(Br)cc3)C2=O)cc1`, the largest response in the series, negative = inhibition is -5.87%.
The same measure, in the same setting: to `CC(C)c1nnc(NC(=O)CCC(=O)N2CCN(c3cccc(Cl)c3)CC2)s1` belongs 0.428%; to `FC(F)(F)c1nnc2c3ccccc3c(Cl)nn12`, 10.4%.
`CCOC(=O)[C@@H]1[C@H]2COc3cc(OC)ccc3[C@H]2N2C(=O)N(c3ccc(F)cc3)C(=O)[C@]12C`: the largest response in the series, negative = inhibition was 11.1%.
Take `CCOc1ccc(S(=O)(=O)Nc2ccc(OC)nc2)cc1`: the largest response in the series, negative = inhibition is 11.7%.
As for `COc1ccc(N=Nc2c(-c3ccc(OC)cc3)[nH]oc2=O)cc1`, the largest response in the series, negative = inhibition was 24.2%.
In the case of `Cn1c(SCC(=O)c2cccs2)nnc1-c1ccco1`, the Potency is 22.4 µM (active).
As for `CC(=O)N(C1=C(Cl)C(=O)c2ccccc2C1=O)c1ccc(C(=O)O)cc1`, the Potency was 1 µM (active).
Consider `CCCc1cc(-c2n[nH]c(=S)n2CC)c2ccccc2n1`, for which the largest response in the series, negative = inhibition is -1.53%.
Same read-out and setting: to `CCCn1c(C2CCCN2c2nc(-c3ccc(C)cc3)cs2)nc2cc(Cl)c(N3CCCCC3)cc21` (configuration not stated) belongs -23.2%; to `Cc1ccc2c(c1)N(CC(=O)NCCc1ccc(Cl)cc1)C(=O)c1cccnc1O2`, -4.46%.
As for `CC(N)(C(=O)O)c1ccc(-c2nn[nH]n2)cc1` (configuration not stated), the Potency was 35.5 µM (active).
On to `C/C(=N/NC(=O)c1ccncc1)c1ccc2c(c1)OCO2`, for which the largest response in the series, negative = inhibition is 4.66%.
`CCCn1nc(NC(=O)C(C)C)c2cc3cc(OC)ccc3nc21`: the largest response in the series, negative = inhibition is 4.66%.
For `Cc1n[nH]c(=O)nc1N/N=C/c1cccs1`, the largest response in the series, negative = inhibition was 4.06%.
On the same count and under the same terms, next, `N#CCc1ccc(NC(=O)c2ccccc2C(=O)Nc2ccc(CC#N)cc2)cc1`: 5.96%.
With `Cc1ccc2c(c1)N(CC(=O)N1CCCC(C)C1)C(=O)CO2` (configuration not stated), the largest response in the series, negative = inhibition was 5.13%.
In the case of `CCN1CCN(C(c2cccnc2)c2cc(Cl)c3cccnc3c2O)CC1` (configuration not stated), the Potency was 39.8 µM (active).
On to `O=C(c1ccc[nH]c1=S)N1CCN(S(=O)(=O)c2ccc(Br)cc2Cl)CC1`, for which the Potency is 79.4 µM (active).
In the case of `CC(=O)Nc1ccc(NC(=O)CC2CCCC2)cc1`, the largest response in the series, negative = inhibition was 1.03%.
Turning to `CC(C)Sc1ncnc2c1cnn2-c1ccccc1`, the largest response in the series, negative = inhibition was -5.09%.
With `COc1cc(C(C(=O)NC2CCCC2)N(Cc2ccccc2)C(=O)c2snc(C(N)=O)c2N)ccc1O` (configuration not stated), the largest response in the series, negative = inhibition is 4.51%.
As for `O=C(CN1CCN(Cc2ccccc2)CC1)Nc1ccc(F)c(F)c1`, the Potency was 56.2 µM (active).
As to `Cc1nc2nc(C)c(NS(=O)(=O)c3ccc(C(C)(C)C)cc3)c(=O)n2[nH]1`, the largest response in the series, negative = inhibition was 14.4%.
For the compound `CN1CCN(CCCCOc2cccc3ccccc23)CC1`, the largest response in the series, negative = inhibition was 4.87%.
Regarding `OCCN1CCN(c2nnc(-c3ccccc3)c3ccccc23)CC1`, the largest response in the series, negative = inhibition was 21.7%.
On to `Cc1cccc(C(=O)Nc2ccc(C(=O)N/N=C/c3cccc(C)n3)cc2)c1`, for which the largest response in the series, negative = inhibition is -3.6%.
As to `S=c1[nH]nc(-c2cccs2)n1/N=C/c1cn(-c2ccccc2)nc1-c1ccc(Cl)cc1`, the largest response in the series, negative = inhibition was -17.4%.
Regarding `CC1CCN(C2=NC(=O)/C(=C/c3ccc(O)cc3)S2)CC1`, the largest response in the series, negative = inhibition is 14%.
`O=C(Nc1ccc(C(=O)N2CCCCC2)cc1)c1cccc([N+](=O)[O-])c1`: the largest response in the series, negative = inhibition is 17.2%.
As to `COc1ccc(CNc2ncncc2-c2ccccc2OC)c(OC)c1`, the largest response in the series, negative = inhibition was -6.24%.
Regarding `COCCn1c(N)c(NCc2ccccc2)c(=O)[nH]c1=O`, the largest response in the series, negative = inhibition is -5.84%.
Take `CCc1ccc(NC(=O)CS(=O)CC(=O)N2CCN(c3ccccc3F)CC2)cc1` (configuration not stated): the largest response in the series, negative = inhibition is 2.49%.
The same measure, in the same setting: to `CSc1ncccc1C(=O)Nc1ccc(C)cn1` belongs 10.7%; to `CCN(CC)CCCCn1c(-c2ccccc2)nc2c(N3CCOCC3)nc(C)nc21`, 39.5%; to `COC1=C(N2CCOCC2)C(=O)c2ccccc2C1=O`, -22.9%.
As for `CC(=O)Nc1c2c(nn1-c1cccc(C)c1)CSC2`, the largest response in the series, negative = inhibition is 15.2%.
